# Publication PMC7862700, “An all-to-all approach to the identification of sequence-specific readers for epigenetic DNA modifications on cytosine”
# Key:
# Experiment in all cases: DAPPL (digital affinity profiling via proximity ligation, sequencing); 10 mM Tris-HCl pH 7.5, 50 mM NaCl, 1 mM DTT, 4% glycerol, room temperature, 30 min; GST-TFs on glutathione beads, 16-mer random dsDNA library, 0.1% formaldehyde crosslink after washing; high values mean tight binding
# FLI1 = biological target: T1, FLI1 (Homo sapiens, UniProt Q01543 1-452); settings: protein: recombinant; tags: N-terminal GST; dsDNA, one strand shown
# T1 sequence: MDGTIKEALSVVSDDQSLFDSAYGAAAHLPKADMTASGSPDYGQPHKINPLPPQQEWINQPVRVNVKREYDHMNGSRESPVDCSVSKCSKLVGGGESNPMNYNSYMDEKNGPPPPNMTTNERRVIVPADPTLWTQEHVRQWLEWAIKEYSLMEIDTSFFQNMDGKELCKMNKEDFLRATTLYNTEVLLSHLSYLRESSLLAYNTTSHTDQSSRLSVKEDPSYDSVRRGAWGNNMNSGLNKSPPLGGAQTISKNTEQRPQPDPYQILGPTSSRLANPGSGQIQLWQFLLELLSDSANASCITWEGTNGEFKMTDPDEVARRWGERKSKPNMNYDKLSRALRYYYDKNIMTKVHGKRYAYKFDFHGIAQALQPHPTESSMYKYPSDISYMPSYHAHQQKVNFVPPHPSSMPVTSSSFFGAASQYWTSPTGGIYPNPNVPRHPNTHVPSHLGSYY
# How it was run: (§1)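 Pools were built from human transcription factors expressed in yeast as GST fusions, captured on glutathione beads and DNA-barcoded, along with a tag-only sample. Incubation with 200 nmole of a 16-mer random double-stranded DNA library lasted 30 min at room temperature in Tris/NaCl/DTT/glycerol buffer, and was followed by washing, 0.1% formaldehyde crosslinking, proximity ligation, PCR amplification and Illumina NextSeq500 sequencing. Binding signal is the quotient of each hexamer's read frequency for a factor and its frequency for the tag-only sample.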
# ELK1 = biological target: T2, ELK1 (Homo sapiens, UniProt P19419 1-428); settings: protein: recombinant; tags: N-terminal GST; dsDNA, one strand shown
# T2 sequence: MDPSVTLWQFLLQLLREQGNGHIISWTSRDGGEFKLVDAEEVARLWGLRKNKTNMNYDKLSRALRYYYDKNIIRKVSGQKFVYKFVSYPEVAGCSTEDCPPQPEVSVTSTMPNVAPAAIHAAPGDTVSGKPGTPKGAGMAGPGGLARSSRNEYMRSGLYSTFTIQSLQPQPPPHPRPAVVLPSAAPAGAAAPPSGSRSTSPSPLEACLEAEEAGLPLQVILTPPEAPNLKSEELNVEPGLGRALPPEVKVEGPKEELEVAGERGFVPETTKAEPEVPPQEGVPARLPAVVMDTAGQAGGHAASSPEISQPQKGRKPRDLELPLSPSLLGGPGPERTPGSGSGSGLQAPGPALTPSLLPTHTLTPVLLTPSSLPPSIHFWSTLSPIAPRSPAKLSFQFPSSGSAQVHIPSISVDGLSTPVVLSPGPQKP
# How it was run: as §1
# GABPA = biological target: T3, GABPA (Homo sapiens, UniProt Q06546 1-454); settings: protein: recombinant; tags: N-terminal GST; dsDNA, one strand shown
# T3 sequence: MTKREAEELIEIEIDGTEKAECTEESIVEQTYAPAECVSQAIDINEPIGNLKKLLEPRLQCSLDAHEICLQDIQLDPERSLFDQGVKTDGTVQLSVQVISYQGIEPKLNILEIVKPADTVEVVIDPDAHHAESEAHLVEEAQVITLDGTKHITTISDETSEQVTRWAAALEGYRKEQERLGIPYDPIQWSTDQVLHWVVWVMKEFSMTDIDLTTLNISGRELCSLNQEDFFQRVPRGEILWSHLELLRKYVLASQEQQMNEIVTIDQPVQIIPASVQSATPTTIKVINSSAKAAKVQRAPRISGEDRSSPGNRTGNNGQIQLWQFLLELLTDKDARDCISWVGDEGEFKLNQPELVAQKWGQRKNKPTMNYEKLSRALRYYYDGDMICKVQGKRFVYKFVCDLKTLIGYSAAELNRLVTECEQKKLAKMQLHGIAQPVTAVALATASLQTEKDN
# How it was run: as §1
# ERG = biological target: T4, ERG (Homo sapiens, UniProt P11308 1-479); settings: protein: recombinant; tags: N-terminal GST; dsDNA, one strand shown
# T4 sequence: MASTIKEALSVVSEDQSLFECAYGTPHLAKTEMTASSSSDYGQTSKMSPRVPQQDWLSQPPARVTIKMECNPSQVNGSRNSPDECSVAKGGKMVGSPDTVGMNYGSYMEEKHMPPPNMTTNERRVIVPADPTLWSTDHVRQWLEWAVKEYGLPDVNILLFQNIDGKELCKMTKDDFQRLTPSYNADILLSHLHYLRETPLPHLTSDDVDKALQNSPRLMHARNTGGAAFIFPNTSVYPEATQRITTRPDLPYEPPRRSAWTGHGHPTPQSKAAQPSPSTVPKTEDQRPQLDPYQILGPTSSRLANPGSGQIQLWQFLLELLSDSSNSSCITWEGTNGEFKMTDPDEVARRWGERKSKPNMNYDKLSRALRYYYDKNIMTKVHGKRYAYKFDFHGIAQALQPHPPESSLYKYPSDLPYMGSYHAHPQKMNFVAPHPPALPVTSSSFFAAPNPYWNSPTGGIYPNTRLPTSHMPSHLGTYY
# How it was run: as §1
# ELF1 = ELF1 (Homo sapiens, UniProt P32519 1-619); settings: protein: recombinant; tags: N-terminal GST; dsDNA, one strand shown
# Chain of ELF1 (P32519 whole entry): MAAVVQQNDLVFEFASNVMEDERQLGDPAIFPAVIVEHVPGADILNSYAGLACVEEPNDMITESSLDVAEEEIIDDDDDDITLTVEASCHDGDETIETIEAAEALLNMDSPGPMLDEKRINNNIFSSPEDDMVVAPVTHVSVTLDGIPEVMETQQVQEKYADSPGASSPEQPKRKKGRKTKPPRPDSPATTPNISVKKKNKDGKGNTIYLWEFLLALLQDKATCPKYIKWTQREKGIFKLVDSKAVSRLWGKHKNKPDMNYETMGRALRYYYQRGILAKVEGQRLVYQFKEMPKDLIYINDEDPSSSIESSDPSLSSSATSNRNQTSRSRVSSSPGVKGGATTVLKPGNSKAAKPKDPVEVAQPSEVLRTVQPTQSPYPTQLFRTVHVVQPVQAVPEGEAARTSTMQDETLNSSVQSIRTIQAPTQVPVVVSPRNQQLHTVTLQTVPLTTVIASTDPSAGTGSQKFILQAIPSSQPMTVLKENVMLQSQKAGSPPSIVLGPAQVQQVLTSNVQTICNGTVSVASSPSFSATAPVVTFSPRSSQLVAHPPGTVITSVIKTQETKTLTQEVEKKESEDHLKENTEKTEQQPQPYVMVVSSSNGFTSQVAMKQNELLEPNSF
# How it was run: as §1
# EHF = biological target: T5, EHF (Homo sapiens, UniProt Q9NZC4 1-300); settings: protein: recombinant; tags: N-terminal GST; dsDNA, one strand shown
# T5 sequence: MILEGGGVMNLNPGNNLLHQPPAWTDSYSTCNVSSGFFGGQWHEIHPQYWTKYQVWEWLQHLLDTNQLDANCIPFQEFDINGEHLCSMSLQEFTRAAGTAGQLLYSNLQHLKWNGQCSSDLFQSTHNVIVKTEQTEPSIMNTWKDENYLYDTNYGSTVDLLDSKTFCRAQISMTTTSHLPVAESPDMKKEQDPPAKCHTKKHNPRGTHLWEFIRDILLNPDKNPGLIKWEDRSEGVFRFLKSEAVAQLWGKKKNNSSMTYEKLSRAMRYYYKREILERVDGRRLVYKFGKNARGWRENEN
# How it was run: as §1
# SPI1 = SPI1 (Homo sapiens, UniProt P17947 1-270); settings: protein: recombinant; tags: N-terminal GST; dsDNA, one strand shown
# How it was run: as §1
# SPIB = SPIB (Homo sapiens, UniProt Q01892 1-262); settings: protein: recombinant; tags: N-terminal GST; dsDNA, one strand shown
# Chain of SPIB (Q01892 whole entry): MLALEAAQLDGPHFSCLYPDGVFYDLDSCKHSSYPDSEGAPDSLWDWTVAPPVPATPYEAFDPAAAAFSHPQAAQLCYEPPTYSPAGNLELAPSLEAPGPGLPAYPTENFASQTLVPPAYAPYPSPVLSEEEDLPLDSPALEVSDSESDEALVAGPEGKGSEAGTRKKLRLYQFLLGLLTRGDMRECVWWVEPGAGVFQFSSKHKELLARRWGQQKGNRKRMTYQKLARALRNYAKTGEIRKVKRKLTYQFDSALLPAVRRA
# How it was run: as §1
# ELK3 = biological target: T6, ELK3 (Homo sapiens, UniProt P41970 1-407); settings: protein: recombinant; tags: N-terminal GST; dsDNA, one strand shown
# T6 sequence: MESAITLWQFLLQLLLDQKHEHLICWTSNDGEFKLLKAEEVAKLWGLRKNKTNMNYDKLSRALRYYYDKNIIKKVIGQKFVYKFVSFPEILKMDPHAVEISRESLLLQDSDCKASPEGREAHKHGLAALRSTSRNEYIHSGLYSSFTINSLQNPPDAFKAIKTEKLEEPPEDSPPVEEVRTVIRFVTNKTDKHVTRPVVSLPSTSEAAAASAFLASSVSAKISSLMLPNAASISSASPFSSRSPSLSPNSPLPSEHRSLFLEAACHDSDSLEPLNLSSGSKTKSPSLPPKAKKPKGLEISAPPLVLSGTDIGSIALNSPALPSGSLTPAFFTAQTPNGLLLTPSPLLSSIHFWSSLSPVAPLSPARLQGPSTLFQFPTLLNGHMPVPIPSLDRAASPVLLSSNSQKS
# How it was run: as §1
# FEV = biological target: T7, FEV (Homo sapiens, UniProt Q99581 1-238); settings: protein: recombinant; tags: N-terminal GST; dsDNA, one strand shown
# T7 sequence: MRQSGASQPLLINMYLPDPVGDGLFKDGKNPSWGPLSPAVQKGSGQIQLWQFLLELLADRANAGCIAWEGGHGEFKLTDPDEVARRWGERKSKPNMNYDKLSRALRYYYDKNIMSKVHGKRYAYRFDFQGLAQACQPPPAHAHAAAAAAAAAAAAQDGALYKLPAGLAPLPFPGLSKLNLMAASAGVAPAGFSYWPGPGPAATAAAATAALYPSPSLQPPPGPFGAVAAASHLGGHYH
# How it was run: as §1
# ETV5 = ETV5 (Homo sapiens, UniProt P41161 1-510); settings: protein: recombinant; tags: N-terminal GST; dsDNA, one strand shown
# Chain of ETV5 (P41161 whole entry): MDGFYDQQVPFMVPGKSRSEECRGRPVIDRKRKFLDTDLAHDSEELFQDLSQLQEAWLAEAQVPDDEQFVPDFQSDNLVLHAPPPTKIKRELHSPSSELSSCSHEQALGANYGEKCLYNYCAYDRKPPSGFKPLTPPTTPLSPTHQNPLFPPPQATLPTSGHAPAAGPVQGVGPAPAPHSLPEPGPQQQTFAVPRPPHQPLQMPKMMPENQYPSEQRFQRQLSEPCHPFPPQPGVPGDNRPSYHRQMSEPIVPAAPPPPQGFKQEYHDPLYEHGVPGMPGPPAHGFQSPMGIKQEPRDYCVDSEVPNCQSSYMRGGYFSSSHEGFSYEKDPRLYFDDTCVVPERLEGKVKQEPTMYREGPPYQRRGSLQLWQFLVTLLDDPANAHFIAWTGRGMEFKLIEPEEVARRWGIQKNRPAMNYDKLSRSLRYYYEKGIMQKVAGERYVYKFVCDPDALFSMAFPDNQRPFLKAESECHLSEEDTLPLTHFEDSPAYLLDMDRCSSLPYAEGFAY
# How it was run: as §1
# HSF1 = HSF1 (Homo sapiens, UniProt Q00613 1-529); settings: protein: recombinant; tags: N-terminal GST; chain copies: 3; dsDNA, one strand shown
# Chain of HSF1 (Q00613 whole entry): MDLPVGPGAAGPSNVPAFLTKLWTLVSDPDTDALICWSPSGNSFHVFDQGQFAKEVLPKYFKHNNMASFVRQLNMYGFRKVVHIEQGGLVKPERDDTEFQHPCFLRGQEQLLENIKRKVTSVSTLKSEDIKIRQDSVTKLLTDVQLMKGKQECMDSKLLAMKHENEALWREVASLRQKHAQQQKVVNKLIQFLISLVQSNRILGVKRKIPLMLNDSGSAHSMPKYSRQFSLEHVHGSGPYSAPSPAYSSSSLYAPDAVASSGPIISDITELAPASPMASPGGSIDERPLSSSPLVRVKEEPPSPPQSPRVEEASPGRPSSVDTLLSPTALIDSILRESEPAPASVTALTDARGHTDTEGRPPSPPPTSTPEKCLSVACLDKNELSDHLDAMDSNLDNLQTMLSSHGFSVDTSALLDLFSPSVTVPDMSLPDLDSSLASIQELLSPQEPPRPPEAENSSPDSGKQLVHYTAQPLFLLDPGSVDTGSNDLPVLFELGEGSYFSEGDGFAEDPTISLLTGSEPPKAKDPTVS
# How it was run: as §1
# SPIC = biological target: T8, SPIC (Homo sapiens, UniProt Q8N5J4 1-248); settings: protein: recombinant; tags: N-terminal GST; dsDNA, one strand shown
# T8 sequence: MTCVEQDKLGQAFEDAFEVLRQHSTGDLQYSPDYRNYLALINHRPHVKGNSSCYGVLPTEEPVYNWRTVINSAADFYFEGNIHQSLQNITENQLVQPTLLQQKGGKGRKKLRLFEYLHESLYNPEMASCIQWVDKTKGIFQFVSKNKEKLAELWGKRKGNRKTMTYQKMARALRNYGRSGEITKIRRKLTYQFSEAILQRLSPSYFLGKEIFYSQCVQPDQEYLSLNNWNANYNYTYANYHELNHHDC
# How it was run: as §1
# ELF4 = ELF4 (Homo sapiens, UniProt Q99607 1-663); settings: protein: recombinant; tags: N-terminal GST; dsDNA, one strand shown
# Chain of ELF4 (Q99607 whole entry): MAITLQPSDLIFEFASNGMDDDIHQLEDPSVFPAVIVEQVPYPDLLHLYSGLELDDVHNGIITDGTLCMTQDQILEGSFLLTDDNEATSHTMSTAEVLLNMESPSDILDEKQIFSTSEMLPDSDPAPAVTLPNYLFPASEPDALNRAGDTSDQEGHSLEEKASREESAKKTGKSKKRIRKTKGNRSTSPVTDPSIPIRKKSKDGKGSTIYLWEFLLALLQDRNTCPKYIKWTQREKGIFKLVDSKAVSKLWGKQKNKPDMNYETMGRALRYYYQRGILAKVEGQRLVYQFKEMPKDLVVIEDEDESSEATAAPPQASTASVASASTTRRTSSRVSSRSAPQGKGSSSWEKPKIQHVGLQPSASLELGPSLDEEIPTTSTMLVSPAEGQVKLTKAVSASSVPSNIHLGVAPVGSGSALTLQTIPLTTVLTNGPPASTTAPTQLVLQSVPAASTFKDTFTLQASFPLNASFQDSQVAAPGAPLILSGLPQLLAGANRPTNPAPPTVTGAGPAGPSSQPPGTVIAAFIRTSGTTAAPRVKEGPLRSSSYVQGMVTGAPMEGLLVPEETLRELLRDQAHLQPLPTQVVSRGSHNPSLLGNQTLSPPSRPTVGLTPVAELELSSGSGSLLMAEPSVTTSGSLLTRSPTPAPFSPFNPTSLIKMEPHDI
# How it was run: as §1
# ELK4 = biological target: T9, ELK4 (Homo sapiens, UniProt P28324-2 1-405); settings: protein: recombinant; tags: N-terminal GST; dsDNA, one strand shown
# T9 sequence: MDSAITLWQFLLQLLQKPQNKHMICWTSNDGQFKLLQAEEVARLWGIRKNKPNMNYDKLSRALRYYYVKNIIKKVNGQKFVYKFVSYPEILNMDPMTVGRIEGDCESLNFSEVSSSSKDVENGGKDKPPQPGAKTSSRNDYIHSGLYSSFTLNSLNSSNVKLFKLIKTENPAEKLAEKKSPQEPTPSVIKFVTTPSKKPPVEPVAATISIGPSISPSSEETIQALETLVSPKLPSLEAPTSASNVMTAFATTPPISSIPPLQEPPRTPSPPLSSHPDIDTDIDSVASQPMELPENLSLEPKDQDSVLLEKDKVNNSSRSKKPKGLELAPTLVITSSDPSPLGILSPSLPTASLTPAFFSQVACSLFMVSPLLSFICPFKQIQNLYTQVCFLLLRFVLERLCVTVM
# How it was run: as §1
# ETV2 = biological target: T10, ETV2 (Homo sapiens, UniProt O00321 1-342); settings: protein: recombinant; tags: N-terminal GST; dsDNA, one strand shown
# T10 sequence: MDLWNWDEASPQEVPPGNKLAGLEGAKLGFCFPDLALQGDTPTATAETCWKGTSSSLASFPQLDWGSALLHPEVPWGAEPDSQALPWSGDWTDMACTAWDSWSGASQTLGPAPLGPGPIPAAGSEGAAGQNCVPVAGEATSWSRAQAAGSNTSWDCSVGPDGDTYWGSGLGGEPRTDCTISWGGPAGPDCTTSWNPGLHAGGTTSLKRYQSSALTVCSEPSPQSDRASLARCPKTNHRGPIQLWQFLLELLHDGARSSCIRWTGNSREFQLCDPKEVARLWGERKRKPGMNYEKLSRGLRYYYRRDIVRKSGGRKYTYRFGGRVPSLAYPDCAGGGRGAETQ
# How it was run: as §1
# ELF3 = biological target: T11, ELF3 (Homo sapiens, UniProt P78545 1-371); settings: protein: recombinant; tags: N-terminal GST; dsDNA, one strand shown
# T11 sequence: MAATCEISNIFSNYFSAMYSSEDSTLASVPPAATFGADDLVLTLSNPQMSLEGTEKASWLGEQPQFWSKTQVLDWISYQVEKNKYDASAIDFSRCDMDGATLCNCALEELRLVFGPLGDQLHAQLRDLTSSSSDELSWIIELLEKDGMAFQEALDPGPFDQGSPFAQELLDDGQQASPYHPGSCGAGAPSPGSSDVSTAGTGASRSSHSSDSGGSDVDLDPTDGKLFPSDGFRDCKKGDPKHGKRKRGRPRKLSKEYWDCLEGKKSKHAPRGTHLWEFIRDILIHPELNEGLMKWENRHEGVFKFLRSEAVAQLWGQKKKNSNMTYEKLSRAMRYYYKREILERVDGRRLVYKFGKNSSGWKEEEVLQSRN
# How it was run: as §1
# CRX = CRX (Homo sapiens, UniProt O43186 1-299); settings: protein: recombinant; tags: N-terminal GST; dsDNA, one strand shown
# Chain of CRX (O43186 whole entry): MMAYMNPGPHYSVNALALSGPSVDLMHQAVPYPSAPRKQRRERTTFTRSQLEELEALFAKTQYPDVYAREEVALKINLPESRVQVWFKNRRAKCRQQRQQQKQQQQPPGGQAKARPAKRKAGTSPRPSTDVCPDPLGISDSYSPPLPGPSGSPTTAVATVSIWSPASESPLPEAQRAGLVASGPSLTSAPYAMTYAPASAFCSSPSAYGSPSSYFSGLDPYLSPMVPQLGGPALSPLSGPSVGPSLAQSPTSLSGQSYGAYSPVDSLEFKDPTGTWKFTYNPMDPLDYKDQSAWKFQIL
# How it was run: as §1
# ETV1 = ETV1 (Homo sapiens, UniProt P50549 1-477); settings: protein: recombinant; tags: N-terminal GST; dsDNA, one strand shown
# Chain of ETV1 (P50549 whole entry): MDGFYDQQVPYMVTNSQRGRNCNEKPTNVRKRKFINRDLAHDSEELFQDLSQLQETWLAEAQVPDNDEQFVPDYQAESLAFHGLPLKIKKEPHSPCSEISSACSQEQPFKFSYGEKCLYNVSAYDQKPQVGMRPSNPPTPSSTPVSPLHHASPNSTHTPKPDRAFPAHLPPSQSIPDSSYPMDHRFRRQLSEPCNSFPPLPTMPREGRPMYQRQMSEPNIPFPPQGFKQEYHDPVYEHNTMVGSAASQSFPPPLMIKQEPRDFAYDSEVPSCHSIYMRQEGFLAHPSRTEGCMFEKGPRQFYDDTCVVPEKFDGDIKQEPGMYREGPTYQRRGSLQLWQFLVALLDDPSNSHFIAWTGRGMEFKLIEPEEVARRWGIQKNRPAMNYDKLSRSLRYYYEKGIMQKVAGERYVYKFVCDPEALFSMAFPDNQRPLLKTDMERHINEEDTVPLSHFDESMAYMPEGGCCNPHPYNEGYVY
# How it was run: as §1
sequence,measurement,setting,value
TACTGC,binding signal,FLI1,"1.22 fold enrichment (6-mer frequency, TF over GST control)"
same,binding signal,ELK1,"1.22 fold enrichment (6-mer frequency, TF over GST control)"
same,binding signal,GABPA,"1.17 fold enrichment (6-mer frequency, TF over GST control)"
same,binding signal,ERG,"1.25 fold enrichment (6-mer frequency, TF over GST control)"
same,binding signal,ELF1,"1.24 fold enrichment (6-mer frequency, TF over GST control)"
same,binding signal,EHF,"1.3 fold enrichment (6-mer frequency, TF over GST control)"
same,binding signal,SPI1,"1.24 fold enrichment (6-mer frequency, TF over GST control)"
same,binding signal,SPIB,"1.13 fold enrichment (6-mer frequency, TF over GST control)"
same,binding signal,ELK3,"1.1 fold enrichment (6-mer frequency, TF over GST control)"
same,binding signal,FEV,"1.24 fold enrichment (6-mer frequency, TF over GST control)"
same,binding signal,ETV5,"1.32 fold enrichment (6-mer frequency, TF over GST control)"
same,binding signal,HSF1,"1.1 fold enrichment (6-mer frequency, TF over GST control)"
same,binding signal,SPIC,"1.29 fold enrichment (6-mer frequency, TF over GST control)"
same,binding signal,ELF4,"1.22 fold enrichment (6-mer frequency, TF over GST control)"
same,binding signal,ELK4,"1.17 fold enrichment (6-mer frequency, TF over GST control)"
same,binding signal,ETV2,"1.09 fold enrichment (6-mer frequency, TF over GST control)"
same,binding signal,ELF3,"1.34 fold enrichment (6-mer frequency, TF over GST control)"
same,binding signal,CRX,"1.17 fold enrichment (6-mer frequency, TF over GST control)"
same,binding signal,ETV1,"1.08 fold enrichment (6-mer frequency, TF over GST control)"
